Source: PubChem BioAssay (NCI)
This is part of a sample that, as a whole, favours compounds with a hit. Of some 79,000 tested, about 15% had one in any assay. Rule as the data show it: active = growth inhibition above about 70%; inactive = the rest.

Columns and labels:
[1] = NCI Yeast Anticancer Drug Screen. Data for the rad50 strain (AID 155);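 also: 0% = growth of vehicle-only cultures of the same strain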; conditions: S. cerevisiae rad50 strain growth inhibition; at 50.0 µM; active compounds read high
Outline: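 Compounds were tested on a yeast strain with an engineered DNA damage repair alteration; the reported value is growth inhibition normalised to vehicle treatment.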

[2] = NCI Yeast Anticancer Drug Screen. Data for the mec2-1 strain (AID 157); conditions: S. cerevisiae mec2-1 strain, at 50.0 µM, active compounds read high
Outline: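 Each compound was tested on mec2-1 yeast, a strain altered in DNA damage repair or cell cycle control. Growth inhibition is reported relative to vehicle.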

[3] = NCI Yeast Anticancer Drug Screen. Data for the sgs1 mgt1 strain (AID 161);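 also: 0% = growth of cultures given vehicle only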; conditions: S. cerevisiae sgs1 mgt1 strain, at 50.0 µM, active compounds read high
Outline: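 Mutant yeast exposed to compound; growth scored against vehicle-only wells.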

[4] = NCI Yeast Anticancer Drug Screen. Data for the cln2 rad14 strain (AID 165);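 also: 0% = growth equal to vehicle treated cultures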; conditions: S. cerevisiae cln2 rad14 strain, at 50.0 µM, active compounds read high
Outline: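 Test compounds were added to cln2 rad14 yeast cultures; inhibition of growth was then determined by comparison with vehicle treatment.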

[5] = NCI Yeast Anticancer Drug Screen. Data for the bub3 strain (AID 167); conditions: S. cerevisiae bub3 mutant strain, at 50.0 µM, active compounds read high
Outline: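 Growth of a checkpoint-deficient yeast mutant is measured after compound exposure. Values represent inhibition relative to vehicle.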

[6] = NCI Yeast Anticancer Drug Screen. Data for the mlh1 rad18 strain (AID 175); conditions: S. cerevisiae mlh1 rad18 strain growth inhibition; at 50.0 µM; active compounds read high
Outline: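 Inhibition values reflect reduced growth of mutant yeast versus vehicle-treated controls following compound exposure; the mutations affect DNA damage repair.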

Measured: growth inhibition

CC(=O)c1ccc(N2C(=O)C/C(=C/c3ccccc3O)C2=O)cc1
inactive: [1] 16.1% | [2] 0.05% | [3] 9.3% | [4] -20.9% | [5] 5.2% | [6] 16.6%

NC(=O)CC(Nc1ncc2c(n1)-c1ccccc1OC2)C(=O)O (configuration not stated)
inactive: [1] 37.6% | [2] -16.4% | [3] -10.5% | [4] 9.95% | [5] -45.8% | [6] -53.8%

O=c1[nH]cc(COCC(O)CO)c(=O)[nH]1 (configuration not stated)
inactive: [1] -27% | [2] -10.7% | [3] -43.9% | [4] 3.95% | [5] -29.9% | [6] -23.7%

CCN(CC)CCOc1ccccc1C(C)C
inactive: [1] 14.6% | [2] 7.5% | [3] 17.1% | [4] 19.5% | [5] 4% | [6] 25.1%

CC(C)(C)SC(=S)SCC(=O)c1cc2cc(Br)ccc2o1
inactive: [1] -19.7% | [2] -25.6% | [3] -11.5% | [4] -3.25% | [5] -16.9% | [6] -8.5%

Cc1cc(C(N)=O)c(C(N)=O)c(Cl)n1
inactive: [1] 2.35% | [2] -7.35% | [3] -3.2% | [4] -0.2% | [5] 9.05% | [6] -10.7%

CCCCCCCCCCCCCCCCSc1ccncc1NN=O
inactive: [1] 36.2% | [2] -2% | [3] 17.1% | [4] -10.5% | [5] -3.8% | [6] 2.3%
